# Source: PubChem BioAssay (NCATS)
# Results filed as inconclusive are left out. The source made the active and inactive calls. Unless noted, the call rests on the fitted dose curve; in most records, active means well fitted curve in either direction with a large enough effect (not every such curve was filed as active); inconclusive means small, poorly fitted or top-dose-only effect, or another doubt; inactive means flat fitted curve, though single readings scatter.
# What was measured:
# [1] = molecular target: Lysosomal acid glucosylceramidase (Homo sapiens) (UniProt P04062); assay: Glucocerebrosidase-p2 (AID 348; in the data active means potency below about 10 µM; further: potency means the concentration at half of the fitted maximal effect); conditions: purified GBA, blue fluorogenic substrate, 40 min
# Sequence of Lysosomal acid glucosylceramidase (Homo sapiens) (P04062 whole entry, looked up): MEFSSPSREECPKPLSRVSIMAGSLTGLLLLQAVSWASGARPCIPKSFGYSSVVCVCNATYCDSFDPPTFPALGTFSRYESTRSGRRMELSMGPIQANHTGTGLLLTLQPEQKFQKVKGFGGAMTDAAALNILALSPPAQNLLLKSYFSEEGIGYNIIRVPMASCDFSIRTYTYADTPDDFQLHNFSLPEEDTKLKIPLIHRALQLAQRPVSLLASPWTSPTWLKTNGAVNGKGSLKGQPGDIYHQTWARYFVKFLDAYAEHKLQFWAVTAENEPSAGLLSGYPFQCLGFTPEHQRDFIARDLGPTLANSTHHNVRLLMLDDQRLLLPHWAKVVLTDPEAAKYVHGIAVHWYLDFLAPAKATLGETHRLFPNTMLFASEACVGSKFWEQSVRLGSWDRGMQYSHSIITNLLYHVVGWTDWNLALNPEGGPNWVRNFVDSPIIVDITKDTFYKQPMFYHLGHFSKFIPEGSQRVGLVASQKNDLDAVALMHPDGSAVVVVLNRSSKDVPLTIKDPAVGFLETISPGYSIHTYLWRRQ
# Procedure, shortened: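 Normal human glucocerebrosidase (0.2 nM) with blue fluorogenic substrate (80 uM final) in citrate/phosphate pH 5.9 with 10mM sodium taurocholate, 0.01% tween-20; 40 min RT, NaOH/glycine stop; fluorescence Ex 365/Em 440; AC50 from a titration from 0.6 nM upwards.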
# [2] = AP1 Signaling Pathway (AID 357); conditions: ME-180 AP-1-bla reporter, EGF-induced, beta-lactamase ratio, 5 h; at 7.69 µM (top of the series) unless noted;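 further: ME-180 reporter cells stimulated with EGF at its EC50 level; on the % scale 0 is the no-effect control and ±100 the full control effect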
# Procedure, shortened: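 Modulation of EGF-driven AP-1 transcription was assessed with a beta-lactamase reporter in ME-180 cells. Compound and EC50 EGF were co-incubated 5 hours at 37 °C before 2.5-hour CCF4 loading at room temperature and dual-emission reading.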
# [3] = molecular target: Cytochrome P450 1A2 (Homo sapiens) (UniProt P05177); assay: p450-cyp1a2 (AID 410; calls by dose curve; further: potency means the concentration at half of the fitted maximal effect); conditions: recombinant CYP1A2, luciferin-ME demethylation, luminescence; series mostly up to 57 µM
# Sequence of Cytochrome P450 1A2 (Homo sapiens) (P05177 whole entry, looked up): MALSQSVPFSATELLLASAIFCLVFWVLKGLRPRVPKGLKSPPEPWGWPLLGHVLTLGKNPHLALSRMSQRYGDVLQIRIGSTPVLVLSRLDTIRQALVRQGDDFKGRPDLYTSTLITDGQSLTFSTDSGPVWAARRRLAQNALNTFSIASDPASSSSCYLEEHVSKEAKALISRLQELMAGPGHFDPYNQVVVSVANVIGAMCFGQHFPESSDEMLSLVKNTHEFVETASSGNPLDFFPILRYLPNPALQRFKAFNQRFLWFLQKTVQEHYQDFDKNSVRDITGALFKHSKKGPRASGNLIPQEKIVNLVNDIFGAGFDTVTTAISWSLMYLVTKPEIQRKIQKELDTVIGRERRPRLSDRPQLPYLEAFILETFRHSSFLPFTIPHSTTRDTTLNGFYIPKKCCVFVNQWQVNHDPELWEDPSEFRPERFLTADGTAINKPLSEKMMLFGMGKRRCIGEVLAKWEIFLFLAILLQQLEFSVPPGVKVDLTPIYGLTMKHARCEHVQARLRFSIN
# Procedure, shortened: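 O-Demethylation of luciferin 6' methyl ether by human CYP1A2 is monitored as luciferase luminescence. Substrate sits at Km (100uM); enzyme is 20nM. Values are scaled to 57 uM furafylline as maximal inhibition.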
# [4] = NFAT Signaling Pathway (AID 444); conditions: Jurkat NFAT-bla M1, carbachol, beta-lactamase ratio, 5 h; at 7.69 µM (top of the series) unless noted;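 further: carbachol stimulus at about its EC50 of 1 µM final; on the % scale 0 is the no-effect control and ±100 the full control effect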
# Procedure, shortened: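 Read-out: CCF4 FRET ratio (460 nm/530 nm) after 1 h RT dye loading, used for %activity and AC50 from titration series. Cells: Jurkat NFAT-β-lactamase/M1 line, treated with compound plus 1 uM carbachol for 5 h, 37 °C.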
# [5] = Stat Signaling Pathway (AID 446); conditions: ME-180 SIE beta-lactamase reporter, IL-6 stimulated, 5 h; at 7.69 µM (top of the series) unless noted;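 further: ME-180 cervical cancer cells given 40 pM IL-6 alongside compound; SIE-controlled beta-lactamase reporter measured as 460/530 nm FRET emission ratio; on the % scale 0 is the no-effect control and ±100 the full control effect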
# Procedure, shortened: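 Emission at 460 and 530 nm (excitation 405 nm) reports SIE-controlled beta-lactamase in ME-180 cells. Cells received compound with 40 pM IL-6 for 5 hrs at 37 C; data scaled between 300 pM IL-6 and 125 nM JAK-inhibitor controls.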
# [6] = molecular target: Glucocorticoid receptor (Homo sapiens) (UniProt P04150); assay: GR-GFP Redistribution (AID 450;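 active means compounds whose dose series gives a full or clear partial fitted curve of increased nuclear translocation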; further: potency means the concentration at half of the fitted maximal effect); conditions: U2OS GR-GFP nuclear translocation, laser cytometry, 2 h
# Sequence of Glucocorticoid receptor (Homo sapiens) (P04150 whole entry, looked up, the tested form may be a part): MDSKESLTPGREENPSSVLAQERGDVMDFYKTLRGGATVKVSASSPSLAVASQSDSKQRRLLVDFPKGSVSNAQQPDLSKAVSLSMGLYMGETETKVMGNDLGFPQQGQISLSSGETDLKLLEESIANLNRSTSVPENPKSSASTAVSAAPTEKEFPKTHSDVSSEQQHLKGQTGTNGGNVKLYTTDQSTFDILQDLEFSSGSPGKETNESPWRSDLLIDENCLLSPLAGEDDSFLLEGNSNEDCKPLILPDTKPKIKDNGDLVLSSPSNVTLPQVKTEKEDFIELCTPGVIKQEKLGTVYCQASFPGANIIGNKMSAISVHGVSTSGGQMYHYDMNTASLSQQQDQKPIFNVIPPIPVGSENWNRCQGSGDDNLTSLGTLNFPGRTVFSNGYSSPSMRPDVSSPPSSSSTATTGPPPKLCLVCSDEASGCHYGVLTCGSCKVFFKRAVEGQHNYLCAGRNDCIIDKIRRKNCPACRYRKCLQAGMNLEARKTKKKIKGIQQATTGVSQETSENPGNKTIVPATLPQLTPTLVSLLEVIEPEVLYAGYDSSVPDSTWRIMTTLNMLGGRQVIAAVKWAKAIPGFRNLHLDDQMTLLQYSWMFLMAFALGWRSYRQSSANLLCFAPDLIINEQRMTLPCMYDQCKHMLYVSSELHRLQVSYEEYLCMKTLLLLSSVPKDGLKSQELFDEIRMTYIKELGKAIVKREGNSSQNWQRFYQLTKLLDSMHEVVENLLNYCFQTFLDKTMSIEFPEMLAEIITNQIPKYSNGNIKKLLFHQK
# [7] = molecular target: Glucocorticoid receptor (Homo sapiens) (UniProt P04150); assay: GR-EFC Redistribution (AID 451; calls by dose curve; further: potency means the concentration at half of the fitted maximal effect); conditions: CHO-K1 GR-EFC translocation, beta-gal luminescence, 2 h
# Procedure, shortened: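 Translocation of GR-ED fusion to nuclear EA restores b-gal, read by luminescence after 1 h room-temperature detection. Engineered CHO-K1 biosensor cells, 1,000/well, exposed 2 h at 37 C to titrations up to 46 uM final.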
# [8] = molecular target: Mitogen-activated protein kinase 10 (Mus musculus) (UniProt Q61831); assay: JNK3 AlphaScreen Assay (AID 530); conditions: JNK3 lysate, c-Jun phosphorylation; series mostly up to 57.1 µM;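 further: kinase came from lysate of stimulated human HepG2 cells; signal reports phosphorylation of biotinylated GST-cJun 1-79 at Ser73 with 10 µM ATP; on the % scale 0 is the no-effect control and ±100 the full control effect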
# Procedure, shortened: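 qHTS titrations with 15 min compound pre-incubation before adding ATP (10 uM final). Read-out: AlphaScreen of Ser73-phosphorylated biotin-GST-cJun using HepG2 lysate JNK3 activated by IL-1β and TNFα.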
# [9] = molecular target: 3',5'-cyclic-AMP phosphodiesterase 4B (Homo sapiens) (UniProt Q07343); assay: qHTS Assay for Inhibitors of PDE-IV (AID 607; active means well fitted activation curve with a large enough effect in the main read-out, with a control signal flat, not every such curve was filed as active; further: % of control where 0% means no effect); conditions: HEK293 ACTOne CNG channel cells, membrane potential fluorescence; series mostly up to 22.9 µM
# Sequence of 3',5'-cyclic-AMP phosphodiesterase 4B (Homo sapiens) (Q07343 whole entry, looked up): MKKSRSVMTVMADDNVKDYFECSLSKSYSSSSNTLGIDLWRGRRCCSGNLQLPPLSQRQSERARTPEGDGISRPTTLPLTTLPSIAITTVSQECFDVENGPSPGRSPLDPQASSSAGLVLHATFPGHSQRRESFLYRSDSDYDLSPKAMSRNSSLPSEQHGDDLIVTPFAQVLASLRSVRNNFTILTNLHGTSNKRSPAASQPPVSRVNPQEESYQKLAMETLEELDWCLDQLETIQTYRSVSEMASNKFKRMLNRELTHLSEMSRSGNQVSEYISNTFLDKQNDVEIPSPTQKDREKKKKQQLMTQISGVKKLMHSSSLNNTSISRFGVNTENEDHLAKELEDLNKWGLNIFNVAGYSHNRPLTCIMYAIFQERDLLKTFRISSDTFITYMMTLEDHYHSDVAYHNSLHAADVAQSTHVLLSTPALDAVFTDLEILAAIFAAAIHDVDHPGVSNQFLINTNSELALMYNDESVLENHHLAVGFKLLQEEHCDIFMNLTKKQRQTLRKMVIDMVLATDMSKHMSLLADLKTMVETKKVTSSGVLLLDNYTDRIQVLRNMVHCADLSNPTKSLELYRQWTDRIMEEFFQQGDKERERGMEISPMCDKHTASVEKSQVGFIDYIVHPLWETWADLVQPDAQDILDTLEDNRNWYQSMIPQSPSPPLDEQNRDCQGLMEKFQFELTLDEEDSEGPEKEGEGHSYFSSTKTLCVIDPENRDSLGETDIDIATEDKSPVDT
# Procedure, shortened: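 The readout is membrane depolarisation from a cAMP-sensing CNG channel, detected with a potential dye at ex 535/em 590. Cells were HEK293-derived (endogenous PDE-IV) at 1000 cells/well, titrated up to 22.9 uM final.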
# [10] = molecular target: Cytochrome P450 3A4 (Homo sapiens) (UniProt P08684); assay: qHTS Assay for Inhibitors and Substrates of Cytochrome P450 3A4 (AID 884; active means well fitted curve in the direction sought with a large enough effect; an effect the other way counts as inactive or inconclusive; further: potency means the concentration at half of the fitted maximal effect; nearly all actives have a fitted effect of over 50% in size); conditions: recombinant CYP3A4, Luciferin-PPXE luminescence; series mostly up to 57.1 µM
# Sequence of Cytochrome P450 3A4 (Homo sapiens) (P08684 whole entry, looked up): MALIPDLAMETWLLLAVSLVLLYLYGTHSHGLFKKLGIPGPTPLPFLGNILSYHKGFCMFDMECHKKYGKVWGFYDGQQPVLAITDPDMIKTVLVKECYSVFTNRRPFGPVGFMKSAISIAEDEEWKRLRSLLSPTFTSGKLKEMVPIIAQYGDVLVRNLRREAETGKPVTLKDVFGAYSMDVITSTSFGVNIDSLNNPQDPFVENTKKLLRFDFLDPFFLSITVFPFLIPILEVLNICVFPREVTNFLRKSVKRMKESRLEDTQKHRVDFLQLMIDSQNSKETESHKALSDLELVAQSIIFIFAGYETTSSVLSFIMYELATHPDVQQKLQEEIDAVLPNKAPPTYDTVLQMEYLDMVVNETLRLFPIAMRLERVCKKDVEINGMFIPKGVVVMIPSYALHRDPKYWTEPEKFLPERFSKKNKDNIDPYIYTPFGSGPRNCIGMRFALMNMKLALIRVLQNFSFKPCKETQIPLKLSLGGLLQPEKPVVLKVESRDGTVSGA
# Procedure, shortened: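 Luminescent readout of luciferin produced by CYP3A4 (20 nM) dealkylation of Luciferin-PPXE, 25 uM (its KM). NADPH-driven reaction ran 60 min at RT after 10 min compound preincubation; data scaled to 57 uM ketoconazole as 100% inhibition.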
# [11] = molecular target: Cytochrome P450 3A4 (Homo sapiens) (UniProt P08684); assay: qHTS Assay for Activators of Cytochrome P450 3A4 (AID 885; active means well fitted curve in the direction sought with a large enough effect; an effect the other way counts as inactive or inconclusive; further: nearly all actives have a fitted effect of over 65% in size); conditions: recombinant CYP3A4, Luciferin-PPXE luminescence, 60 min; series mostly up to 57.1 µM
# Procedure, shortened: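 Activators are scored by enhanced luminescence from CYP3A4 conversion of luciferin-PPXE (25uM, equal to KM) to luciferin, after 60 min at RT with an NADPH-regenerating system.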
# [12] = Confirmation and Secondary Assay for Modulators of Hemoglobin Beta Chain Splicing at IVS2 654 locus (AID 910; active means well fitted curve in the direction sought with a large enough effect; an effect the other way counts as inactive or inconclusive;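 further: HeLa cells stably carrying EGFP split by mutant beta-globin IVS2-654 intron; per-well total GFP intensity by laser scanning cytometry after 2-day treatment; % of control where 0% means no effect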); conditions: HeLa EGFP-654 splicing reporter, GFP fluorescence, 48 h; series mostly up to 38.3 µM
# Procedure, shortened: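 Readout: per-well total peak green fluorescence (488 nm ex, 500–520 nm em) from objects 5–250 µm, reflecting correct splicing of an EGFP-654 reporter. Compounds were applied for 2 days at 37 °C to overnight-plated HeLa EGFP-654 cells; controls were DMSO and 500 nM IVS2-654 PNA.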
# [13] = molecular target: Ubiquitin carboxyl-terminal hydrolase 1 (Homo sapiens) (UniProt O94782); assay: Inhibitors of USP1/UAF1: Pilot qHTS (AID 504865; active means well fitted curve in the direction sought with a large enough effect; an effect the other way counts as inactive or inconclusive;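 further: rhodamine fluorescence freed from ubiquitin-rhodamine substrate followed over time; top concentration of the series differs between compounds; on the % scale 0 is the no-effect control and ±100 the full control effect; nearly all actives have a fitted effect of over 35% in size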); conditions: purified USP1/UAF1, Ub-rhodamine cleavage fluorescence; series mostly up to 54.9 µM
# Sequence of Ubiquitin carboxyl-terminal hydrolase 1 (Homo sapiens) (O94782 whole entry, looked up): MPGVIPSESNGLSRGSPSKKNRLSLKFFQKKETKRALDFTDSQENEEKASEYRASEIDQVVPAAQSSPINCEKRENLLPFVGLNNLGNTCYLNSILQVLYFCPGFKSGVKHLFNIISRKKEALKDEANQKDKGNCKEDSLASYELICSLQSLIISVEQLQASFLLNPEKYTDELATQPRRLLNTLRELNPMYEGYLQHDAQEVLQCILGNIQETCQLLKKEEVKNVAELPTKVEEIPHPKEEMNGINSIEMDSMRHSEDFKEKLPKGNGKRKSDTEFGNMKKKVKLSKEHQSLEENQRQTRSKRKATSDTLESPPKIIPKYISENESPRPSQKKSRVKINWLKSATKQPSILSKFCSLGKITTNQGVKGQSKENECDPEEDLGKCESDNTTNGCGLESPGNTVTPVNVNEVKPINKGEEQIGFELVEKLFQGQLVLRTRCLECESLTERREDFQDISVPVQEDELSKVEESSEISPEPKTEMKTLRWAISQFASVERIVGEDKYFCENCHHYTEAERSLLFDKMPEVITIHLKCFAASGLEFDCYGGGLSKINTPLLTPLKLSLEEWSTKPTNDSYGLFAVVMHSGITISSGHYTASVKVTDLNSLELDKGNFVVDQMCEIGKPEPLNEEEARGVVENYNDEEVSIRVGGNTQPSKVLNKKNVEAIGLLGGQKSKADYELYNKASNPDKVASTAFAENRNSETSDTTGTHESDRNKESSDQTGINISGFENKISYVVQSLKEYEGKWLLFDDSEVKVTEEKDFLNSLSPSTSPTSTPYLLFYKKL
# Procedure, shortened: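 Enzyme-free wells gave the negative control, while test wells held 1nM USP1/UAF1 preincubated with compound for 15 min at room temperature. Ub-Rho at 150nM final started the reaction, and fluorescence at 480/540 nm was recorded kinetically.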
# [14] = Counterscreen qHTS for small molecule stabilizers of the endoplasmic reticulum resident proteome: GLuc-NoTag assay (AID 1508627; active means well fitted curve in the direction sought with a large enough effect; an effect the other way counts as inactive or inconclusive; further: potency means the concentration at half of the fitted maximal effect); conditions: Gaussia luciferase NoTag secretion counterscreen, luminescence, thapsigargin 100 nM for final 4 h; series mostly up to 76.4 µM
# Procedure, shortened: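 Counterscreen line: SH-SY5Y-GLuc-NoTag cells, treated with compound 19 hr before a 4 hr, 100 nM thapsigargin calcium depletion. Secreted Gaussia luciferase in the medium was measured by luminescence after coelenterazine was added (0.07x final), with cells unlysed.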
# [15] = qHTS Assay for Lipid Storage Modulators (AID 1519; calls by dose curve); conditions: Drosophila S3 cells, BODIPY lipid droplet/cell ratio, laser cytometry, cells loaded with oleic acid; for activity change, negative = inhibition: at 57.5 µM (top of the series)
# Procedure, shortened: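 Cells seeded at 5,000 per well were treated with compounds over a concentration series and loaded with oleic acid (400 uM, as added). Lipid droplet fluorescence (488 nm excitation, 500-530 nm channel) was read by laser-scanning cytometry and normalized to 20 uM Triacsin C.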
# [16] = Confirmatory qHTS for small molecule stabilizers of the endoplasmic reticulum resident proteome: Secreted ER Calcium Modulated Protein (SERCaMP) assay (AID 1508628; active means well fitted curve in the direction sought with a large enough effect; an effect the other way counts as inactive or inconclusive; further: nearly all actives have a fitted effect of over 40% in size; further: potency means the concentration at half of the fitted maximal effect); conditions: SERCaMP secreted luciferase ER calcium/proteostasis reporter; series mostly up to 76.3 µM
# Procedure, shortened: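 Reporter secretion upon ER calcium depletion (100 nM thapsigargin, 4 h, 37C) is measured as medium luminescence with coelenterazine, after 16 h compound pretreatment of SH-SY5Y-GLuc-SERCaMP cells; primary at three concentrations up to 38.3 uM, follow-up at 11 (up to 76.6 uM).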
# [17] = qHTS Assay for Identification of Small Molecule Agonists for Hypoxia Response Element Signaling Pathway (AID 914; active means well fitted activation curve with a large enough effect in the signal ratio, with a control signal flat, not every such curve was filed as active; the % refers to the signal ratio; further: % of control where 0% means no effect); conditions: ME-180 (cervical carcinoma) HRE-bla reporter, beta-lactamase ratio, CoCl2, 17 h; activation: stronger effect = higher value
# Procedure, shortened: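 Read-out: CCF4 FRET ratio of 460nm to 530nm emission (excitation 405nm) after 2.5 hours at room temperature, taken from HRE-bla ME-180 cells that had been exposed to compound and EC50 CoCl2 for 17 hours.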
# [18] = molecular target: Dual specificity protein kinase CLK4 (Homo sapiens) (UniProt Q9HAZ1); assay: qHTS Assay for Inhibitors of CDC-like Kinase 4 (Kinase-Glo Assay) (AID 1770; active means well fitted curve in the direction sought with a large enough effect; an effect the other way counts as inactive or inconclusive; further: on the % scale 0 is the no-effect control and ±100 the full control effect; nearly all actives have a fitted effect of over 65% in size); conditions: recombinant Clk4, Kinase-Glo ATP depletion luminescence; series mostly up to 66.7 µM
# Sequence of Dual specificity protein kinase CLK4 (Homo sapiens) (Q9HAZ1 whole entry, looked up): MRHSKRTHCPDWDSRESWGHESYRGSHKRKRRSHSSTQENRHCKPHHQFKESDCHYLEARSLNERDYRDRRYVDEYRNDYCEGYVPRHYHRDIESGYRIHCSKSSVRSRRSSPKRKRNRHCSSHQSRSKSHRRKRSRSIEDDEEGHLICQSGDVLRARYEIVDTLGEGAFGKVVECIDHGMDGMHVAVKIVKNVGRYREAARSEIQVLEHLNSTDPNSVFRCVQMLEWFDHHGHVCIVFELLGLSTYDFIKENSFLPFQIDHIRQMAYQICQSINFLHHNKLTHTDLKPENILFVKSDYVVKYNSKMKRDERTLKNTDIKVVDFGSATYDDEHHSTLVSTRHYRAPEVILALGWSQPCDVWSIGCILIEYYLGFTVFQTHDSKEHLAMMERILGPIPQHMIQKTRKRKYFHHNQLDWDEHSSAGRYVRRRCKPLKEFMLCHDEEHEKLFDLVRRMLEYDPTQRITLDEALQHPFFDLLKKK
# Procedure, shortened: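 Clk4 25 nM, RS peptide 100 uM, ATP 1 uM, pH 7.5 Tris, 10 mM MgCl2, 2.5 mM DTT; 4.5 h RT; ATP depletion read by Kinase-Glo luminescence.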
# [19] = molecular target: Dual specificity protein kinase CLK4 (Homo sapiens) (UniProt Q9HAZ1); assay: qHTS Assay for Inhibitors of CDC-like Kinase 4 (ADP-Glo Assay) (AID 1771; active means well fitted curve in the direction sought with a large enough effect; an effect the other way counts as inactive or inconclusive; further: on the % scale 0 is the no-effect control and ±100 the full control effect; nearly all actives have a fitted effect of over 70% in size); conditions: recombinant CLK4, ADP-Glo luminescence; series mostly up to 80 µM
# Procedure, shortened: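 Compounds are pin-transferred onto substrate mix (100 uM RS peptide, 1 uM ATP), then 25 nM Clk4 is added. After 1 hr at room temperature, ADP-Glo reagent runs 45 min, detection reagent 30 min, then luminescence is read.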
# [20] = measured here: cell count channel max response
# [21] = measured here: lipid channel max response
smiles,measurement,setting,value
COc1ccccc1-c1ccc2ncnc(N3CCN(C)CC3)c2c1,Potency,[1],> 11.4 µM (inactive)
same,"activity change, negative = inhibition",[2],2.3% (inactive)
same,Potency,[3],3.16 µM (active)
same,"activity change, negative = inhibition",[4],4.65% (inactive)
same,"activity, negative = inhibition",[5],2.98% (inactive)
same,Potency,[6],> 46 µM (inactive)
same,Potency,[7],> 46 µM (inactive)
same,outcome,[8],inactive
same,Potency,[9],inactive
same,Potency,[10],3.16 µM (active)
same,Potency,[11],inactive
same,outcome,[12],inactive
same,Potency,[13],inactive
same,Potency,[14],44.7 µM (active)
COc1ccccc1CNc1ncnc2ccc(-c3ccccc3CN(C)C)cc12,Potency,[1],> 11.4 µM (inactive)
same,"activity change, negative = inhibition",[2],-6.09% (inactive)
same,Potency,[3],15.8 µM (active)
same,"activity, negative = inhibition",[5],-9.28% (inactive)
same,Potency,[6],> 46 µM (inactive)
same,Potency,[7],> 46 µM (inactive)
same,outcome,[8],inactive
same,Potency,[11],inactive
same,outcome,[12],inactive
same,"activity change, negative = inhibition",[15],5.99% (inactive)
same,max response,[15]; [20],-1.21%
same,max response,[15]; [21],3.46%
same,Potency,[13],inactive
same,Potency,[16],10 µM (active)
COCCn1c(=O)c(CCc2ccccc2)nc2cnc(N3CCN(C)CC3)nc21,Potency,[1],> 11.4 µM (inactive)
same,"activity change, negative = inhibition",[2],2.87% (inactive)
same,"activity change, negative = inhibition",[4],-7.4% (inactive)
same,"activity, negative = inhibition",[5],-8.57% (inactive)
same,Potency,[6],> 9.22 µM (inactive)
same,Potency,[7],> 46 µM (inactive)
same,outcome,[8],inactive
same,Potency,[9],inactive
same,"activity change, negative = inhibition",[15],5.96% (inactive)
same,max response,[15]; [20],-2.68%
same,max response,[15]; [21],4.85%
Cc1ccccc1-c1nc(NC2CCNCC2)c2ccccc2n1,Potency,[1],> 11.4 µM (inactive)
same,"activity change, negative = inhibition",[2],19.1% (inactive)
same,Potency,[3],20 µM (active)
same,"activity change, negative = inhibition",[4],0.36% (inactive)
same,"activity, negative = inhibition",[5],-7.16% (inactive)
same,Potency,[6],> 46 µM (inactive)
same,Potency,[7],> 46 µM (inactive)
same,outcome,[8],inactive
same,Potency,[9],inactive
same,outcome,[12],inactive
same,activation,[17],12.4% (inactive)
same,Potency,[16],31.6 µM (active)
COc1ccc(-n2c(=O)c(-c3cccc(C#N)c3)nc3cnc(N4CCNCC4)nc32)cc1,"activity change, negative = inhibition",[2],6.83% (inactive)
same,Potency,[3],15.8 µM (active)
same,"activity change, negative = inhibition",[4],5.29% (inactive)
same,"activity, negative = inhibition",[5],13.3% (inactive)
same,Potency,[7],> 46 µM (inactive)
same,outcome,[8],inactive
same,Potency,[9],inactive
same,"activity change, negative = inhibition",[15],9.59% (inactive)
same,max response,[15]; [20],24%
same,max response,[15]; [21],29.5%
same,Potency,[18],inactive
same,Potency,[19],inactive
same,Potency,[13],inactive
same,Potency,[16],25.1 µM (active)
O=c1c(CCc2ccccc2)nc2cnc(N3CCNCC3)nc2n1CCc1ccccc1,"activity change, negative = inhibition",[2],9.43% (inactive)
same,"activity change, negative = inhibition",[4],27.2% (inactive)
same,"activity, negative = inhibition",[5],16.4% (inactive)
same,Potency,[6],> 9.22 µM (inactive)
same,Potency,[7],> 46 µM (inactive)
same,"activity change, negative = inhibition",[15],2.33% (inactive)
same,max response,[15]; [20],-7.41%
same,max response,[15]; [21],-3.07%
same,Potency,[16],inactive
